From PubChem BioAssay (Tox21)
Results filed as inconclusive are left out. A call without a number means that no potency is given here. Active and inactive are the calls of the source. The call rests on the fitted dose curve; in most records, active means well fitted activation curve with a large enough effect in the repeat runs; inconclusive means weak or mixed curves; inactive means flat fitted curve, though single readings scatter.

Test: A CellTox Green Cytotoxicity Assay to monitor cytotoxicity in HEK293 cells - 24 hour (AID 1224875); further: nearly all actives have a fitted effect of over 45% in size
Details: CellTox Green fluorescence; series mostly up to 76.8 µM
Excerpt: National Center for Advancing Translational Sciences [NCATS]
NIH Chemical Genomics Center [NCGC]
U.S. Environmental Protection Agency [EPA]
National Institutes of Environmental Health Sciences [NIEHS]
National Toxicology Program [NTP]
Cell-based models are critical for drug discovery. Determining the natural cytotoxic effects resulting from test compounds is an essential research activity. A CellTox Green Cytotoxicity Assay to monitor cytotoxicity in real time of continues cell culture during 40 hours of the compound treatment was used to screen Tox21 10K library compounds in Hek293 cells. CellTox Green Cytotoxicity Assay is a nonlytic, homogeneous, biofluorescent method to measure cytotoxicity in cell culture after experimental manipulation. The assay system uses a proprietary asymmetric cyanine dye that is excluded from viable cells but preferentially stains the dead cell's DNA. […] Viable cells produce no appreciable increases in fluorescence. Therefore, the fluorescence signal produced by the binding interaction with dead cell DNA is proportional to cytotoxicity.
The mixture of Hek293 cell suspension and reagents were dispensed at 600cells/6 ul/well in 1536-well tissue culture treated black solid bottom plates using a Multidrop dispenser. After the assay plates were incubated at a 37 C/5% CO2 incubator for 5 hours, 23 nL of compounds dissolved in DMSO, positive and negative controls was transferred to the assay plate by a pintool work station. The plates were incubated at 37 C for 40 hours. The fluorescence intensity were measured at 0h, 8h, 16h, 24h, 32h and 40h time points using ViewLux plate reader during compound treatment.
Potency means the concentration at half of the fitted maximal effect.

Row | Structure (SMILES) | Potency
1 | CCN(CC)c1c([N+](=O)[O-])cc(C(F)(F)F)c(N)c1[N+](=O)[O-] | inactive
2 | BrC(Br)Br | inactive
3 | BrCBr | inactive
4 | O=[N+]([O-])c1ccc(Oc2ccc(C(F)(F)F)cc2[N+](=O)[O-])cc1 | inactive
5 | O=C1NCN(c2ccccc2)C12CCN(CC1COc3ccccc3O1)CC2 (stereo not given) | inactive
6 | Oc1ccc(I)cc1 | inactive
7 | COP(=O)(CCC(=O)NCO)OC | inactive
8 | ClCCN1CCOCC1 | inactive
9 | ClC1=C(Cl)[C@]2(Cl)[C@@H]3[C@@H]4C[C@@H]([C@H]5O[C@@H]45)[C@@H]3[C@@]1(Cl)C2(Cl)Cl | 49 µM (active)
10 | CCOP(=O)(NC(C)C)Oc1ccc(SC)c(C)c1 (stereo not given) | inactive
11 | CN(C)C1CSSSC1 | inactive
12 | CCOCCOC(C)=O | inactive
13 | C=CC(=O)N(C)C | inactive
14 | CC(=[OH+])/C=C(/C)[O-].CC(=[OH+])/C=C(\C)[O-].CC(=[OH+])/C=C(\C)[O-].[Fe] | inactive
15 | COc1ccc(OC)c(CC(C)N)c1 (stereo not given) | inactive
16 | Cl/C=C\CCl | inactive
17 | Cc1cc(C)c(C2=C(OC(=O)CC(C)(C)C)C3(CCCC3)OC2=O)c(C)c1 | inactive
18 | CCCCCCCCCC[N+](C)(C)CCCCCCCCCC | 15.5 µM (active)
19 | ClC(Cl)=C(Cl)Cl | inactive
20 | SCc1ccco1 | inactive

Row | Structure (SMILES) | Potency
21 | CC(C)CCCCCOC(=O)c1ccccc1C(=O)OCCCCCC(C)C | inactive
22 | N#CCc1ccc(Cl)cc1 | inactive
23 | CCSC(C)CC1CC(=O)C(/C(CC)=N/OC/C=C/Cl)=C(O)C1 (stereo not given) | inactive
24 | CN(C)[C@@H]1C(=O)C(C(N)=O)=C(O)[C@@]2(O)C(=O)C3=C(O)c4c(O)ccc(Cl)c4[C@@](C)(O)[C@H]3C[C@@H]12 | inactive
25 | CC(C)(C)c1cc([N+](=O)[O-])cc(C(C)(C)C)c1O | inactive
26 | ClC1=C(Cl)[C@]2(Cl)[C@@H]3[C@@H](Cl)[C@@H](Cl)C[C@@H]3[C@@]1(Cl)C2(Cl)Cl | inactive
27 | Clc1ccc(-c2ccc(Cl)c(Cl)c2Cl)c(Cl)c1Cl | inactive
28 | Fc1cccc(Cl)c1CCl | inactive
29 | C=CCC1=C(C)C(OC(=O)C2C(C=C(C)C)C2(C)C)CC1=O (stereo not given) | 51.9 µM (active)
30 | O=C(CCCN1CCC2(CC1)C(=O)NCN2c1ccccc1)c1ccc(F)cc1 | inactive
31 | CCCCCCCCCCCCCN1CC(C)OC(C)C1 (stereo not given) | inactive
32 | CCCCCCCCCCCCBr | inactive
33 | CCCCN(CCCC)C(=S)[S-].CCCCN(CCCC)C(=S)[S-].[Zn+2] | 21.9 µM (active)
34 | CCc1nn(C)c(C(=O)NCc2ccc(C(C)(C)C)cc2)c1Cl | inactive
35 | CC(=O)C(Cl)(Cl)Cl | inactive
36 | CN(CCCC(=O)c1cccnc1)N=O | inactive
37 | S=C=Nc1cccc2ccccc12 | inactive
38 | [Cl][Sb]([Cl])[Cl] | inactive
39 | O=c1[nH]c2ccccc2n1C1CCN(CCCC(c2ccc(F)cc2)c2ccc(F)cc2)CC1 | inactive
40 | COc1ccc(N)cc1N | inactive
